This is part of a sample that, as a whole, favours compounds with a hit. Of some 79,000 tested, about 15% had one in any assay. Values without a mark were called inactive. Calls of active or inactive are those of the source. Rule as the data show it: active = growth inhibition above about 70%; inactive = the rest.

Test [1] in a line: NCI Yeast Anticancer Drug Screen. Data for the rad50 strain (AID 155).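 Also: 0% = growth of vehicle-only cultures of the same strain.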 The settings on record: S. cerevisiae rad50 strain growth inhibition, active compounds read high. The method, boiled down:
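Vehicle-treated cultures provide the reference for the growth inhibition reported for compound-exposed, repair-deficient yeast.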

Test [2] in a line: NCI Yeast Anticancer Drug Screen. Data for the mec2-1 strain (AID 157). The settings on record: S. cerevisiae mec2-1 strain, active compounds read high. The method, boiled down:
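Mutant yeast (mec2-1) grown with compound; growth inhibition relative to vehicle control reported.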

Test [3] is described as follows: NCI Yeast Anticancer Drug Screen. Data for the sgs1 mgt1 strain (AID 161).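 Also: 0% = growth of cultures given vehicle only.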 The settings on record: S. cerevisiae sgs1 mgt1 strain, active compounds read high. The method, boiled down:
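This yeast growth screen uses a strain with defined DNA-repair lesions; compound-treated growth is compared with vehicle-treated growth.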

The nature of test [4]: NCI Yeast Anticancer Drug Screen. Data for the cln2 rad14 strain (AID 165).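 Also: 0% = growth equal to vehicle treated cultures.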 The conditions noted are these: S. cerevisiae cln2 rad14 strain, active compounds read high. The method, boiled down:
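Readout is yeast growth inhibition versus vehicle-treated controls, using a strain with cln2 and rad14 alterations exposed to compound.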

Test [5] is described as follows: NCI Yeast Anticancer Drug Screen. Data for the bub3 strain (AID 167). The conditions noted are these: S. cerevisiae bub3 mutant strain, active compounds read high. The method, boiled down:
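Mutant yeast screening strain plus compound; vehicle-treated cultures serve as the 0% inhibition reference.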

Test [6] can be described thus: NCI Yeast Anticancer Drug Screen. Data for the mlh1 rad18 strain (AID 175). The conditions noted are these: S. cerevisiae mlh1 rad18 strain growth inhibition, active compounds read high. The method, boiled down:
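Genetically defined yeast (DNA repair-deficient) exposed to compounds; growth inhibition determined relative to vehicle.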

[7] abbreviates: at 5.0 µM (retest, dose inferred, filed as 0.5).
The mark [8] stands for this setting: at 50.0 µM (retest, dose inferred, filed as 5.0).

On to `O=C(O)c1ccccc1C1c2ccccc2Oc2ccccc21`, for which the growth inhibition was 36% in test [1] (setting [7]); 5% in test [1] (setting [8]); 95.4% (active) in test [1] (at 50.0 µM); -2% in test [2] (setting [7]); 16% in test [2] (setting [8]); 94% (active) in test [2] (at 50.0 µM). In addition, the growth inhibition was -3% in test [3] (setting [7]); 3% in test [3] (setting [8]); 95.4% (active) in test [3] (at 50.0 µM); 5% in test [4] (setting [7]); 6% in test [4] (setting [8]); 97.3% (active) in test [4] (at 50.0 µM). Further, the growth inhibition was 7% in test [5] (setting [7]); 17% in test [5] (setting [8]); 91.2% (active) in test [5] (at 50.0 µM); 0% in test [6] (setting [7]); 7% in test [6] (setting [8]); 95.8% (active) in test [6] (at 50.0 µM).

For `CCCCCCCCCCCCNC(=O)C[n+]1ccc(C(N)=O)cc1`, the growth inhibition was -34% in test [1] (setting [7]); 72% (active) in test [1] (setting [8]); 61.2% in test [1] (at 50.0 µM); -6% in test [2] (setting [7]); 61% in test [2] (setting [8]); 49% in test [2] (at 50.0 µM). For the same compound, the growth inhibition in test [3] (setting [7]) is 1%; in test [3] (setting [8]), 77% (active); in test [3] (at 50.0 µM), 74.2% (active); in test [4] (setting [7]) it was -6%; in test [4] (setting [8]), 86% (active); in test [4] (at 50.0 µM), 24.6%. Moreover, the growth inhibition is -9% in test [5] (setting [7]); 94% (active) in test [5] (setting [8]); 29.2% in test [5] (at 50.0 µM); 0% in test [6] (setting [7]); 92% (active) in test [6] (setting [8]); 41.8% in test [6] (at 50.0 µM).

In the case of `O=C1C(Br)CCC1(c1ccccc1)c1ccccc1` (stereo not given), the growth inhibition in test [1] (setting [7]) is 5%; in test [1] (setting [8]), 91% (active); in test [1] (at 50.0 µM), 97% (active); in test [2] (setting [7]), 6%; in test [2] (setting [8]), 93% (active); in test [2] (at 50.0 µM), 97.2% (active). Also, the growth inhibition in test [3] (setting [7]) was 4%; in test [3] (setting [8]) it was 97% (active); in test [3] (at 50.0 µM), 98% (active); in test [4] (setting [7]), 4%; in test [4] (setting [8]) it was 78% (active); in test [4] (at 50.0 µM) it was 78.8% (active). The growth inhibition in test [5] (setting [7]) was -10%; in test [5] (setting [8]), 94% (active); in test [5] (at 50.0 µM), 95.7% (active); in test [6] (setting [7]) it was 3%; in test [6] (setting [8]), 96% (active); in test [6] (at 50.0 µM) it was 98.2% (active).

In the case of `O=[N+]([O-])c1ccc(N=C(Cl)C(Cl)(c2ccccc2)c2ccccc2)cc1`, the growth inhibition in test [1] (setting [7]) was 14%; in test [1] (setting [8]), 97% (active); in test [1] (at 50.0 µM), 96.2% (active); in test [2] (setting [7]), 11%; in test [2] (setting [8]) it was 97% (active); in test [2] (at 50.0 µM), 96.7% (active). The growth inhibition in test [3] (setting [7]) was -20%; in test [3] (setting [8]) it was 98% (active); in test [3] (at 50.0 µM), 97% (active); in test [4] (setting [7]), 9%; in test [4] (setting [8]) it was 97% (active); in test [4] (at 50.0 µM), 94.2% (active). In addition, the growth inhibition in test [5] (setting [7]) is 8%; in test [5] (setting [8]), 96% (active); in test [5] (at 50.0 µM), 95.2% (active); in test [6] (setting [7]), 7%; in test [6] (setting [8]), 97% (active); in test [6] (at 50.0 µM), 95.5% (active).

Regarding `C=CCOC(=O)CC(OC(C)=O)C(CC)CC(C)C` (stereo not given), the growth inhibition in test [1] (setting [7]) was 0%; in test [1] (setting [8]) it was 26%; in test [1] (at 50.0 µM) it was 24.4%; in test [2] (setting [7]), -1%; in test [2] (setting [8]) it was 12%; in test [2] (at 50.0 µM) it was 19.1%. Besides, the growth inhibition in test [3] (setting [7]) is -6%; in test [3] (setting [8]), 3%; in test [3] (at 50.0 µM), 18.3%; in test [4] (setting [7]), 2%; in test [4] (setting [8]), 20%; in test [4] (at 50.0 µM) it was 80.7% (active). Further, the growth inhibition was 3% in test [5] (setting [7]); 15% in test [5] (setting [8]); 40.3% in test [5] (at 50.0 µM); 0% in test [6] (setting [7]); 12% in test [6] (setting [8]); 27.9% in test [6] (at 50.0 µM).

For the compound `O=[N+]([O-])c1ccc(/C=N\OCc2cscn2)cc1`, the growth inhibition was 3% in test [1] (setting [7]); 46% in test [1] (setting [8]); 76.7% (active) in test [1] (at 50.0 µM); -11% in test [2] (setting [7]); 74% (active) in test [2] (setting [8]); 55.5% in test [2] (at 50.0 µM). Further, the growth inhibition in test [3] (setting [7]) is -10%; in test [3] (setting [8]), 73% (active); in test [3] (at 50.0 µM) it was 62.4%; in test [4] (setting [7]), 0%; in test [4] (setting [8]) it was 31%; in test [4] (at 50.0 µM), -13.4%. Further, the growth inhibition in test [5] (setting [7]) was -6%; in test [5] (setting [8]) it was 88% (active); in test [5] (at 50.0 µM), -19.4%; in test [6] (setting [7]), 11%; in test [6] (setting [8]) it was 79% (active); in test [6] (at 50.0 µM), 71% (active).

Take `CC(=O)c1c2c(cc3c1CC1(Cc4ccccc4C1=O)C3)CCC2` (stereo not given): the growth inhibition was -4% in test [1] (setting [7]); 79% (active) in test [1] (setting [8]); 36.7% in test [1] (at 50.0 µM); -27% in test [2] (setting [7]); 88% (active) in test [2] (setting [8]); 42.8% in test [2] (at 50.0 µM). The growth inhibition in test [3] (setting [7]) was -36%; in test [3] (setting [8]) it was 87% (active); in test [3] (at 50.0 µM), 60%; in test [4] (setting [7]), 27%; in test [4] (setting [8]) it was 29%; in test [4] (at 50.0 µM), 46.4%. For the same compound, the growth inhibition in test [5] (setting [7]) is -4%; in test [5] (setting [8]), 89% (active); in test [5] (at 50.0 µM) it was 63.8%; in test [6] (setting [7]), -11%; in test [6] (setting [8]) it was 73% (active); in test [6] (at 50.0 µM) it was 61.5%.

With `Cc1ccc(N2CC3CC4(C)C=CC3(C2)O4)cc1` (stereo not given), the growth inhibition in test [1] (setting [7]) is 6%; in test [1] (setting [8]) it was 8%; in test [1] (at 50.0 µM) it was 76% (active); in test [2] (setting [7]), -9%; in test [2] (setting [8]), 1%; in test [2] (at 50.0 µM) it was 49.7%. For the same compound, the growth inhibition in test [3] (setting [7]) is 10%; in test [3] (setting [8]), 22%; in test [3] (at 50.0 µM), 79.8% (active); in test [4] (setting [7]), -22%; in test [4] (setting [8]), 10%; in test [4] (at 50.0 µM), -6.65%. Besides, the growth inhibition was 13% in test [5] (setting [7]); -3% in test [5] (setting [8]); 89.5% (active) in test [5] (at 50.0 µM); 30% in test [6] (setting [7]); -1% in test [6] (setting [8]); 50.8% in test [6] (at 50.0 µM).

As to `CCCCCCCCCc1ccc(OCC(O)CO)cc1` (stereo not given), the growth inhibition in test [1] (setting [7]) is -3%; in test [1] (setting [8]), 98% (active); in test [1] (at 50.0 µM) it was 99.6% (active); in test [2] (setting [7]), -1%; in test [2] (setting [8]) it was 99% (active); in test [2] (at 50.0 µM), 99.7% (active). Moreover, the growth inhibition is 2% in test [3] (setting [7]); 99% (active) in test [3] (setting [8]); 99.8% (active) in test [3] (at 50.0 µM); -11% in test [4] (setting [7]); 98% (active) in test [4] (setting [8]); 99.5% (active) in test [4] (at 50.0 µM). Besides, the growth inhibition is -9% in test [5] (setting [7]); 98% (active) in test [5] (setting [8]); 99.8% (active) in test [5] (at 50.0 µM); -4% in test [6] (setting [7]); 98% (active) in test [6] (setting [8]); 99.5% (active) in test [6] (at 50.0 µM).

With `C=C(Br)CN(CC)CC`, the growth inhibition is -151% in test [1] (setting [7]); -185% in test [1] (setting [8]); -16.6% in test [1] (at 50.0 µM); -48% in test [2] (setting [7]); -54% in test [2] (setting [8]); -15.7% in test [2] (at 50.0 µM). The growth inhibition is -64% in test [3] (setting [7]); -67% in test [3] (setting [8]); -5.55% in test [3] (at 50.0 µM); -51% in test [4] (setting [7]); -63% in test [4] (setting [8]); 11.7% in test [4] (at 50.0 µM). Besides, the growth inhibition was -69% in test [5] (setting [7]); -72% in test [5] (setting [8]); -0.5% in test [5] (at 50.0 µM); -130% in test [6] (setting [7]); -170% in test [6] (setting [8]); -3.5% in test [6] (at 50.0 µM).

(Values after PubChem BioAssay (NCI).)
